Screen size: about 2,100 compounds; about 590 (28%) were called active. About 42% were inconclusive and are not listed. This is one part of the list. Values without a mark were called inactive. The call rests on the fitted dose curve; in most records, active means well fitted inhibition curve with a large enough effect; inconclusive means small, poorly fitted or top-dose-only effect; inactive means flat fitted curve, though single readings scatter.
The compounds below were run against DNA dC->dU-editing enzyme APOBEC-3F (Homo sapiens) (UniProt Q8IUX4) (assay: qHTS for inhibitors of Vif-A3F interactions: Cherry picks). Conditions: HeLa A3F-eYFP + Vif (tagged APOBEC3F with the HIV-1 protein that degrades it), eYFP fluorescence, 24 h.
Sequence of DNA dC->dU-editing enzyme APOBEC-3F (Homo sapiens) (Q8IUX4 whole entry, looked up): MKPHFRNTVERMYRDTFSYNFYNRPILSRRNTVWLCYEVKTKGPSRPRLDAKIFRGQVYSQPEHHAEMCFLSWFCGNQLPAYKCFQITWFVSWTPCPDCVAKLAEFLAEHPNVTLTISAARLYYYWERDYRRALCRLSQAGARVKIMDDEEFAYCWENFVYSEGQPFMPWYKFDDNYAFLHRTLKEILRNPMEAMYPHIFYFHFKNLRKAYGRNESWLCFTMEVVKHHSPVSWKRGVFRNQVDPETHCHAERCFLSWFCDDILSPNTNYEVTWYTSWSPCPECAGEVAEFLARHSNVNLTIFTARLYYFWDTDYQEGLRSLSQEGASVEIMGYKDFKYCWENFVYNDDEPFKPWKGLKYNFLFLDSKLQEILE
In short: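 Read-out: yellow fluorescence (ex 488 nm, em 500-530 nm) by laser-scanning cytometer after 24 h compound exposure, several concentrations, at 37 deg C. Cells: HeLa line stably co-expressing Vif and C-terminally eYFP-tagged A3F; MG132 served as positive control.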
`COc1cc(/C=C2\SC(=S)N(NC(=O)c3ccc(O)c(OC)c3)C2=O)ccc1O` gave a max response of -7.15%. With `O=C1c2ccccc2-c2onc3c(N4CCN(C5CCCCC5)CC4)cc(NCCO)c1c23` the Potency was 3.66 µM (active). For `Cc1sc(-c2cc3c([nH]c2=O)CC(c2ccccc2)CC3=O)nc1-c1ccc(Cl)cc1` (centres undefined), the Potency was 1.84 µM (active). `CCCCOc1ccc(-c2cc(C(F)(F)F)c(C#N)c(SCC(=O)O)n2)cc1` was tested, and the Potency was 18.4 µM (active). `CCOC(=O)C1CCCN(C(=O)c2ccc3nc(-c4cccc(OC)c4)oc3c2)C1` (centres undefined) showed a max response of -18.5%. Work on `CCCCCCN1C[C@H](O)[C@@H](n2cc(COC(=O)c3ccccc3)nn2)C[C@@H]1c1ccc(C)cc1` yielded a max response of -0.173%. `CCCCN1C(=O)/C(=C/C=C2\Oc3ccccc3N2CC)SC1=S` showed a max response of -1.16%. `CN1CCC(OC(=O)c2cc3cc(Cl)cc(Cl)c3oc2=O)CC1` showed a max response of 3.05%. Compound `COC(=O)c1sccc1NC(=S)Nc1cc(C)cc(C)c1` has a max response of -0.135%. `CCOC(=O)/C=c1/s/c(=C/c2ccc3cc(OC)ccc3c2)c(=O)n1CC(=O)NCC1CCCO1` (centres undefined) was tested, and the Potency was 18.4 µM (active). With `Cc1cccc2cc3c(N)c(C(=O)N4CCCc5ccccc54)sc3nc12` the Potency was 9.2 µM (active). Work on `O=C1N/C(=N\N=C\c2ccco2)SC1Cc1ccccc1[N+](=O)[O-]` (centres undefined) yielded a max response of -0.95%. `COC(=O)c1ccc(NC(=O)CC2Nc3cc(C)c(C)cc3NC2=O)cc1` (centres undefined) was tested, and the Potency was 6.51 µM (active). `CN(C)c1ccc2nc3c(=O)[nH]c(=O)nc-3n(CC(O)C(O)C(O)CO)c2c1` (centres undefined) was tested, and the max response was -2.88%. For `O=C(N=c1ccn(-c2nc3ccccc3nc2NS(=O)(=O)c2ccccc2)cc1)c1cccs1`, the max response was -18.4%. For `N#Cc1c(C(F)(F)F)cc(-c2cccs2)nc1SCC(=O)Nc1cccc(C(F)(F)F)c1`, the Potency was 18.4 µM (active). Compound `Cc1ccc(S(=O)(=O)C(C#N)c2nc3ccccc3nc2N2CCCC2)cc1` (centres undefined) has a max response of -28.7%. For `COc1ccc(N=Cc2sc(O)c3ccccc23)cc1`, the Potency was 8.86 µM (active). For `CC[n+]1ccccc1/C=C1\Sc2ccc(C)cc2N1C`, the Potency was 23.1 µM (active). For `O=C(Nc1cc(F)cc(F)c1)c1ccc(NCCc2ccccc2)c([N+](=O)[O-])c1`, the Potency was 20.6 µM (active). `COc1ccc(S(=O)(=O)N2c3ccccc3OCC2CC(=O)O)cc1` (centres undefined) showed a max response of -27.6%. In the case of `NC(=O)CSc1nc2c(sc3ccccc32)c(=O)n1CCCC(=O)NCC1CCCO1` (centres undefined), the max response is reported as 3.7%. With `CCn1c(O)c(/C=N/N=C/c2ccc(OC)cc2)c2cc(C3=NNC(=O)CC3)ccc21` the Potency was 6.51 µM (active). In the case of `CCN(CC)c1ccc(/C=C2\C(=N)N3N=C(CC(=O)N4CCOCC4)SC3=NC2=O)cc1`, the Potency is reported as 0.396 µM (active). In the case of `CCc1ccc(-c2cc(C(F)(F)F)n3nc(C(=O)Nc4cnn(Cc5ccc(C)cc5)c4)cc3n2)s1`, the Potency is reported as 14.6 µM (active). `O=C1/C(=C/c2ccc([N+](=O)[O-])cc2)Oc2cc(O)ccc21` showed a max response of -5.76%. For `Cn1cccc1/C=C1\SC(=Nc2ccc(O)cc2)NC1=O`, the Potency was 12.5 µM (active). For `O=S(=O)(Nc1nc2ccccc2nc1N1CCN(c2ccccc2)CC1)c1ccc(F)cc1`, the max response was -24.2%. `Cc1ccc(NC(=S)Nc2ccccn2)c(C)c1` gave a max response of 1.92%. `O=c1[nH]c2cc(Br)cnc2nc1/C=C(\O)c1ccc(F)cc1` was tested, and the Potency was 13 µM (active). `CN(C)c1ccc(/C=C/c2ccnc3ccccc23)c(N)c1` was tested, and the Potency was 7.31 µM (active). Compound `S=C(NCc1ccco1)Nc1ccc(Cl)cn1` has a max response of -0.0392%. Compound `COc1ccc(NC(=O)C2Cc3c(-c4cccc(C(C)=O)c4)ccnc3O2)cn1` (centres undefined) has a max response of -25.1%. Compound `CCOC(=O)N1CCC(Nc2nc3ccccc3n3nnnc23)CC1` has a max response of -9.96%. For `Cc1cc(C)c2nc(SCC(=O)N3CC(=O)Nc4ccccc43)c(C#N)cc2c1`, the Potency was 3.96 µM (active). `CC(=O)Nc1sc(/C(C#N)=C/c2ccc(Cl)c(Cl)c2)nc1-c1ccc(C)cc1` was tested, and the Potency was 2.59 µM (active). In the case of `CCOC(=O)Cc1csc(NC(=O)c2sc3nc4c(C)cc(C)cc4cc3c2N)n1`, the Potency is reported as 20.6 µM (active). For `CCOc1ccccc1C1CC(c2cccs2)=NN1S(C)(=O)=O` (centres undefined), the max response was -22.3%. In the case of `CC(C)(C)NC(=S)N/N=C\c1ccc(-c2ccc([N+](=O)[O-])cc2)o1`, the Potency is reported as 14.6 µM (active). With `CO/N=C/c1ccc(OC)c(Oc2nc(OC)cc(OC)n2)c1` the max response was -21.4%. `CCS(=O)(=O)C1=NN2C(=N)/C(=C\c3ccc(SCc4ccco4)o3)C(=O)N=C2S1` gave a max response of -0.189%. `Cc1cc(/C=N/NC(=O)c2cc3ccccc3o2)c(C)n1C` was tested, and the max response was -15.8%. In the case of `COc1cc(/C=C2\COC/C(=C\c3ccc(O)c(OC)c3)C2=O)ccc1O`, the Potency is reported as 14 µM (active). With `N#C/C(=C\c1cccc(O)c1)c1nc2ccccc2o1` the Potency was 3.53 µM (active). `Cc1ccc(CSc2nc(-c3ccc(C(C)(C)C)cc3)nc3cc(=O)[nH]n23)cc1` showed a max response of -0.911%. `O=C1c2ccccc2-c2nc3ccccc3cc21` showed a max response of -23.6%. For `CC(C)c1cccc(-c2ccc3c(c2)S(=O)(=O)c2cccc(C(=O)NCc4ccccc4)c2C3=O)c1`, the max response was -28.2%. For `O=C1/C(=C/c2ccc(N3CCCC3)cc2)NC(=S)N1C1CC1`, the Potency was 5.17 µM (active). Compound `O=C(NCc1cccnc1)c1ccc([N+](=O)[O-])o1` has a max response of -20.4%.

From PubChem BioAssay AID651814 (National Center for Advancing Translational Sciences (NCATS), 2012)
Further: nearly all actives have a fitted effect of over 70% in size.
Potency means the concentration at half of the fitted maximal effect.
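Wherever max response is given: % of control where 0% means no effect; active compounds raise eYFP fluorescence by blocking Vif-driven A3F loss.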
